The text below walks through data of PubChem BioAssay (NCATS).

SMILES strings stand for the structures. Records with an inconclusive call do not appear. Where a call stands in place of a potency, no number is given. Activity calls are given as the source filed them. Calls follow the shape of the dose curve; as a rule, active = well fitted cell-killing curve with a large enough effect; inconclusive = small, poorly fitted or top-dose-only effect; inactive = flat fitted curve, though single readings scatter.
Potency is read from the fitted curve at half-maximal effect.

This assay in a line: qHTS of pediatric cancer cell lines to identify multiple opportunities for drug repurposing: Primary screen for BT-37 cells (AID 1347094). The following applies: BT-37 viability, CellTiter-Glo luminescence, 48 h; series mostly up to 57.3 µM. The source says:
Drug repurposing or repositioning has been offered as a strategy for drug development in oncology programs. This approach has special potential for childhood cancers and other rare or orphan diseases, where the expected return on new drug development has been a disincentive to pharmaceuticals. […] In this project we exploit the poly-pharmacology of drugs to discover new indications via phenotypic screening of a panel of 19 well-characterized cell lines derived from solid tumors seen in children and adolescents. The goal is to identify approved drugs with previously unrecognized anticancer properties that has the potential to reveal new mechanisms and biological processes involved in carcinogenesis or drug resistance. We employed a titration-based paradigm (quantitative high-throughput screening or qHTS), where all compounds were tested at multiple concentrations for their effect on cell viability. Concentration-response curves (CRCs) were derived directly from the primary screen, and both potency and efficacy values were used to identify compounds with robust bioactivity profiles. We screened the NIH Chemical Genomics Center (NCGC) Pharmaceutical Collection (NPC) and Mechanism Interrogation Plate (MIPE) small molecule collections of approved and investigational compounds against these cell lines; and measured metabolically active cells after 48 hours of compound treatment as a proxy for cell viability. […] Assay Submitter: Nathalia J. Martinez, National Center for Advancing Translational Sciences, National Institutes of Health, Rockville, MD, USA; email: natalia.martinez@nih.gov Shen, M et al. Quantitative high-throughput phenotypic screening of pediatric cancer cell lines identifies multiple opportunities for drug repurposing. Oncotarget 2017 Dec 19;9(4):4758-4772. PMID 29435139.
The cells were obtained from University of North Carolina (UNC), Pediatric Preclinical Testing Program (PPT), and Coriell Institute (CI). qHTS cell viability assay: Cells were assayed in growth media at a density of 500-1,000 cells/well. Five microliters of cells were dispensed into 1,536-well, white, solid-bottom, TC-treated plates (Greiner Bio One) using a multidrop dispenser and incubated at 37 degrees C, 5% CO2, under a humidified atmosphere for 5 hours. Twenty-three nanoliters of compounds and controls (neutral control DMSO or positive control bortezomib at final concentration of 2.3 µM) were subsequently transferred by Kalypsys pintool. For primary screens, the MIPE collection was tested at 11-point dilutions (final concentrations range from 0.78 nM to 46 µM) and the NPC collection at 8-point dilutions (final concentrations range from 0.59 nM to 46 µM). Compounds tested in follow-up screens were assayed at 11-point dilutions. Cells were incubated for 48 hours, followed by addition of 3 µL of CellTiter-Glo (Promega). After a 15 min incubation at room temperature, samples were analyzed for luminescence intensity using a ViewLux High-throughput CCD imager equipped with clear filters.
In general terms: qHTS replaces the single test concentration by a dilution series.
Regarding `O=S(c1cc(Cl)cc(Cl)c1O)c1cc(Cl)cc(Cl)c1O`, the Potency result is “inactive”.
Regarding `CCCCN=C(N)N=C(N)N`, the Potency result is “inactive”.
Turning to `CC1CCc2c(N3CCC(O)CC3)c(F)cc3c(=O)c(C(=O)O)cn1c23` (stereo not given), the Potency result was “inactive”.
With `N[C@H](C(=O)O)[C@@H](O)c1ccc(O)c(O)c1`, the Potency result is “inactive”.
Turning to `OCCOCCN1CCN(C2=Nc3ccccc3Sc3ccccc32)CC1`, the Potency result was “inactive”.
For `CC(=O)NO`, the Potency result is “inactive”.
As to `CC(C)[C@@H]1CC[C@@H](C)CC1=O`, the Potency entry is “inactive”.
Then `C=CCN1CCc2nc(N)sc2CC1`, with “inactive”; and `O=C1C(O)=C(O)C(=O)C(O)=C1O`, with “inactive”; and `CCOC(=O)Nc1ccc2c(c1)N(C(=O)CCN1CCOCC1)c1ccccc1S2`, with “inactive”.
On to `CC(C(=O)O)c1cccc(Oc2ccccc2)c1` (stereo not given), for which the Potency result was “inactive”.
`CC1(COc2ccc(CC3SC(=O)NC3=O)cc2)CCCCC1` (stereo not given): the Potency result is “inactive”.
Consider `CCCCC(CC)COC(=O)c1ccc(N(C)C)cc1` (stereo not given), for which the Potency entry is “inactive”.
Then `CCCCCCCCCCCCCCCC(=O)O`, with “inactive”; and `Cc1cc(CC(=O)O)c(C)n1-c1ccc(Cl)cc1`, with “inactive”.
As to `Cc1cccc(C)c1NC(=O)CN1CCCCCC1`, the Potency result was “inactive”.
As for `COc1ccc(CN(CCN(C)C)c2ncccn2)cc1`, the Potency entry was “inactive”.
Then `C/C=C/c1ccc(O)c(OC)c1`, with “inactive”; and `CCCc1ncc(C[n+]2ccccc2C)c(N)n1`, with “inactive”.
Consider `CCCCCCCCCCCCCC(=O)OC(C)C`, for which the Potency result was “inactive”.
On to `CCCCC(CC)CN1CN(CC(CC)CCCC)CC(C)(N)C1` (stereo not given), for which the Potency result is “inactive”.
Regarding `CC(C)(C)NC[C@H](O)COc1cccc2c1CCCC2=O`, the Potency result is “inactive”.
In the case of `C/C=C/C=N/NC(=O)c1ccncc1`, the Potency entry is “inactive”.
Turning to `FC(F)(F)C(F)(F)C(F)(F)C(F)(F)C(F)(F)C(F)(F)C(F)(F)C(F)(F)Br`, the Potency result was “inactive”.
For `CCCN(CCC)S(=O)(=O)c1ccc(C(=O)O)cc1`, the Potency result is “inactive”.
On to `NCCNc1cccc2ccccc12`, for which the Potency result was “inactive”.
Then `CCCCCCCCCCCCCCC[C@H](O)[C@@H](N)CO`, with “inactive”.
As for `O=C(O)CCNC(=O)c1ccccc1`, the Potency entry was “inactive”.
Consider `O=C1C(=O)c2ccccc2C(O)=C1C1CCC(c2ccc(Cl)cc2)CC1` (stereo not given), for which the Potency result is “inactive”.
`CCCCCCCCCCCCOCCOCCOCCOCCOCCOCCOCCOCCOCCO`: the Potency was 19.5 µM (active).
With `CCOc1ccccc1C(N)=O` the entry was “inactive”; with `Cc1ccc2c(Br)cc(Br)c(O)c2n1`, 8.71 µM (active).
As to `CCc1ccc(C(=O)C(C)CN2CCCCC2)cc1` (stereo not given), the Potency result is “inactive”.
In the case of `CCCCCCCCOc1ccc(C(=O)c2ccccc2)c(O)c1`, the Potency result was “inactive”.
Regarding `CN(C)CCN1C(=O)c2ccccc2N(C)c2ccccc21`, the Potency entry is “inactive”.
`O=C(O)P(=O)(O)O`: the Potency result is “inactive”.
In the case of `Cc1ccc(S(=O)(=O)NC(=O)NC2CCCC2)cc1`, the Potency result was “inactive”.
Take `CC(C)(C)NCC(O)COc1cccc2c1C[C@H](O)[C@H](O)C2` (stereo not given in full): the Potency result was “inactive”.
As to `NC(N)=NN=C(/C=C/c1ccc([N+](=O)[O-])o1)/C=C/c1ccc([N+](=O)[O-])o1`, the Potency was 11 µM (active).
Take `C[N+]12CCC(CC1)C(OC(=O)C(O)(c1ccccc1)c1ccccc1)C2` (stereo not given): the Potency result is “inactive”.
